# Data from the supplement of paper PMC9254222.
# In all, about 1,100 compounds were measured (“Renilla luciferase signal (cell health) relative to plate median”: median about 0.97, highest 2% from about 1.6 on). What follows is part of a selection rich in the highest values, with near analogues and random picks from the rest.
# Test system: HEK293T (UBE3A T485A transfected, BAR Wnt reporter)
# Test: Renilla luciferase signal (cell health) relative to plate median (fold (linear ratio)); higher = higher Renilla signal
# Settings: 24 h
# How it was run: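 HEK293T cells carrying a transfected BAR firefly luciferase Wnt reporter, TK-Renilla and an expression plasmid were exposed to chemicals at 0.01–100 uM for 24 h, with dosing four hours after transfection. Readout used Dual-Glo luciferase. The firefly/Renilla ratio defined Wnt activity and raw Renilla defined cell health, each median-centred per plate. Figures are means of four biological replicates.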
SMILES,Renilla luciferase signal (concentration: 0.01 uM),Renilla luciferase signal (concentration: 0.1 uM),Renilla luciferase signal (concentration: 1 uM),Renilla luciferase signal (concentration: 10 uM),Renilla luciferase signal (concentration: 100 uM)
CS/C(C)=N/OC(=O)N(C)SN(C)C(=O)O/N=C(\C)SC [Thiodicarb],1,0.646,0.895,0.91,0.0128
C[C@]12CCC(=O)C[C@@H]1CC[C@@H]1[C@@H]2CC[C@]2(C)[C@@H](O)CC[C@@H]12 [5alpha-Dihydrotestosterone],–,0.867,0.848,1,2.06
"Cc1cccc(C)c1N [2,6-Dimethylaniline]",–,0.815,0.773,0.833,0.897
O=C(O)CNCP(=O)(O)O [Glyphosate],0.796,0.874,0.905,1.07,2.5
COc1cc(C=O)cc2c1[C@H](COC(N)=O)[C@]1(OC(C)=O)ON2C[C@H]2[C@@H]1N2C(C)=O,–,0.566,0.0435,0.0233,0.0248
CCC1(c2ccccc2)C(=O)N=C([O-])NC1=O.[Na+] (stereo not drawn) [Phenobarbital sodium],–,0.831,0.817,0.777,0.914
C[C@@H]1C[C@@H]([C@H](O)CC2CC(=O)NC(=O)C2)C(=O)[C@@H](C)C1 [Cycloheximide],–,0.674,0.0448,0.0298,0.0285
CCOc1ccc(C(C)(C)COCc2cccc(Oc3ccccc3)c2)cc1 [Etofenprox],–,1.01,1.12,0.95,1.14
CCCCC(CC)COC(=O)c1ccc(C(=O)OCC(CC)CCCC)cc1 (stereo not drawn) [Bis(2-ethylhexyl) terephthalate],–,0.974,1.13,1.09,1.28
"CC(O)CCO (stereo not given) [1,3-Butanediol]",–,1.06,1.08,1.16,1.47
Cc1nn(-c2cc(NS(C)(=O)=O)c(Cl)cc2Cl)c(=O)n1C(F)F [Sulfentrazone],1.01,1.05,0.889,1.04,1.21
COP(=O)(OC)OC=C(Cl)Cl [Dichlorvos],1.12,0.778,0.818,0.853,0.717
Nc1nc(N)nc(NC2CC2)n1 [Cyromazine],1.1,0.889,0.95,1.05,1.86
C1CC2OC2CC1C1CO1 (stereo not given) [4-Vinyl-1-cyclohexene dioxide],–,0.978,0.971,0.856,0.459
CO/C=C(/C(=O)OC)c1ccccc1COc1cccc(C(F)(F)F)n1 [Picoxystrobin],–,0.76,0.879,0.82,0.465
CCC(CC)Nc1c([N+](=O)[O-])cc(C)c(C)c1[N+](=O)[O-] [Pendimethalin],0.981,0.996,0.843,1.02,0.801
